Hits are enriched below; roughly 21% of the tested compounds scored in any of these assays.
Pf growth 48h: inhibits P. falciparum growth in the first generation, 48 h. P. falciparum luciferase growth in erythrocytes, 48 h. Potency, µM (highest dose often 28.7 µM), for the others: at the highest dose activity change, negative = inhibition, actives largely listed as inhibitors. actives 5.9% (n = 310,000). AID 504832; also: potency is read from the fitted curve at half-maximal effect; % is scaled to controls: 0 for no effect and ±100 for the full control effect
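Firefly luciferase activity from engineered P. falciparum reports growth; inhibitors lower the luminescent signal. Cultures contained 2% hematocrit erythrocytes at 0.1% final parasitemia.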
CHX counter: affects cycloheximide protein synthesis inhibition readout, counter-screen; cell reporter, cycloheximide protein synthesis inhibition counterscreen; max response, %; actives 12% (n = 300,000); AID 2314; in the data active = max response mostly above about 13%, no sharp cut-off; inactive = mostly below about 14%; also: read at 38.3 µM for the half of the compounds with a filed dose; 0% is about no effect
Shiga toxin inh: inhibitors of Shiga toxin in Vero cells | Vero cells, Shiga toxin protein synthesis inhibition reporter | inhibition, % at 38.7 µM | actives 9.2% (n = 290,000); in the data active = inhibition mostly above about 28%, no sharp cut-off; inactive = mostly below about 43%; also: 0% is about no effect
Pf growth 96h: inhibits malaria parasite growth, 96 h; P. falciparum luciferase reporter growth, 96 h; Potency, µM (highest dose often 28.7 µM), without a hit: top-dose activity change, negative = inhibition, actives largely listed as inhibitors; actives 6.9% (n = 320,000); AID 504834; also: potency is read from the fitted curve at half-maximal effect; % is scaled to controls: 0 for no effect and ±100 for the full control effect
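Two-generation exposure (96 h) targets delayed-death phenotype. Reporter parasites carrying integrated firefly luciferase, in red cells at 2% hematocrit and 0.05% parasitemia final, kept at 37 C, 5% CO2; luminescence loss indicates inhibition.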
Starred values were filed as active, the others as inactive; [ ] = remark or other dose. Unless noted, calls follow the shape of the dose curve; as a rule, active = well fitted inhibition curve with a large enough effect; inconclusive = small, poorly fitted or top-dose-only effect, or another doubt; inactive = no such curve, though single readings can be large or run the other way.

How did NC(=O)COc1ccc(C(=O)NCC2(N3CCOCC3)CCCCC2)cc1 do in these assays?
Pf growth 48h: -23%; Pf growth 96h: inconclusive

Results for O=C(CCC1CCCN(Cc2cccc(Cl)c2)C1)NCc1ccccc1F (stereo not drawn) ?
Pf growth 48h: -20%; CHX counter: 1; Shiga toxin inh: -8; Pf growth 96h: -13%

What do the screens show for `COc1ccc(NC(=O)C2CCCNC2=O)cc1` (stereo not drawn)?
Pf growth 48h: 24%; CHX counter: -3; Shiga toxin inh: 0; Pf growth 96h: 6.6µM*

What do the screens show for `O=C(C[n+]1ccccc1)c1ccc(-c2ccccc2)cc1`?
Pf growth 48h: 30%; CHX counter: -11; Shiga toxin inh: -8; Pf growth 96h: 10%

Results for Cc1c(C(=O)N2CCc3ccccc3C2)sc2nc(-c3ccccc3)cn12 ?
Pf growth 48h: inconclusive; CHX counter: 27*; Shiga toxin inh: 45*; Pf growth 96h: inconclusive

What do the screens show for `O=C(NC1CCCC1)C(c1cccnc1)N(Cc1ccccc1)C(=O)c1csnn1` (stereo not drawn)?
Pf growth 48h: -1%; CHX counter: -5; Shiga toxin inh: 20; Pf growth 96h: -19%

How did COC(=O)CSc1nc2c(c(-c3ccco3)c1C#N)CCCC2 do in these assays?
Pf growth 48h: 1.9µM*; CHX counter: 9; Shiga toxin inh: 2

Results for Clc1ccccc1-c1nnc2sc(-c3ccc4c(c3)OCO4)nn12 ?
Pf growth 48h: 12µM*; CHX counter: 19*; Shiga toxin inh: 40*; Pf growth 96h: -19%

Results for O=C(Nc1cccc(NC(=O)c2ccc([N+](=O)[O-])o2)c1)c1ccco1 ?
Pf growth 48h: 9.3µM*; CHX counter: 7; Shiga toxin inh: 22; Pf growth 96h: -3%

What do the screens show for `COc1ccc(C(=O)N2CCN(C3CCN(Cc4ccccc4)CC3)CC2)cc1OC`?
CHX counter: -3; Shiga toxin inh: -9; Pf growth 96h: -36%

What do the screens show for `CN(C)c1nccc(N(Cc2ccccc2)Cc2ccccc2)c1C#N`?
Pf growth 48h: inconclusive; CHX counter: 36*; Shiga toxin inh: 94*; Pf growth 96h: 75%

What do the screens show for `Nc1nc(NCc2ccco2)nc(Nc2ccccc2)c1[N+](=O)[O-]`?
Pf growth 48h: -3%; CHX counter: -2; Shiga toxin inh: -6; Pf growth 96h: -23%

Results for Nc1nc(N)c(N=Nc2ccc(C(=O)O)cc2)c(N)n1 ?
Pf growth 48h: -6%; CHX counter: 3; Shiga toxin inh: 14; Pf growth 96h: inconclusive

How did O=C(CSc1nc2cc(Cl)ccc2o1)c1cccs1 do in these assays?
CHX counter: 23*; Shiga toxin inh: 43; Pf growth 96h: 3%

What do the screens show for `NCCCCCc1cn(CC(=O)NCCCCCCCCCCC(=O)N2CCNCC2)nn1`?
Pf growth 48h: -17%; Pf growth 96h: 114%

What do the screens show for `CC(=O)c1c(C(C)=O)c(C)n(NC(=O)c2ccc(Cl)cc2)c1C`?
CHX counter: -5; Shiga toxin inh: -4; Pf growth 96h: 6%

Results for O=C(CN(C(=O)CCC(=O)Nc1nccs1)c1cccc(F)c1)NCc1ccccc1 ?
Pf growth 48h: -17%; CHX counter: 8; Shiga toxin inh: -14; Pf growth 96h: 37%

Results for CCOC(=O)N1CCC(N2C(=O)c3ccccc3C2Nc2cc(OC)c(OC)c(OC)c2)CC1 (stereo not drawn) ?
Pf growth 48h: inconclusive; CHX counter: -3; Shiga toxin inh: -2; Pf growth 96h: inconclusive

What do the screens show for `CCCCn1c(SCC(=O)N2c3ccccc3Sc3ccccc32)nc2c1c(=O)n(C)c(=O)n2C`?
Pf growth 48h: 1.7µM*; CHX counter: -1; Shiga toxin inh: -1

How did CCOC(=O)NC(=S)Nc1ccc(OC)cc1 do in these assays?
Pf growth 48h: 36%; CHX counter: 18*; Shiga toxin inh: 33; Pf growth 96h: -2%

What do the screens show for `CC1CCCN(CCCNC(=O)c2ccc(N3CCCC3=O)cc2)C1` (stereo not drawn)?
Pf growth 48h: 3%; CHX counter: -1; Shiga toxin inh: -1; Pf growth 96h: inconclusive

How did CC(C)(C)c1ccc(CSc2ccc(S(=O)(=O)N3CCOCC3)cn2)cc1 do in these assays?
Pf growth 48h: 10µM*; Pf growth 96h: inconclusive

Results for COc1cccc2cc(C(=O)NCCc3c[nH]c4ccccc34)c(=O)oc12 ?
Pf growth 48h: 9%; CHX counter: 15; Shiga toxin inh: 2; Pf growth 96h: -12%

What do the screens show for `O=C(Nc1ccc(F)cc1)c1cc2ccccc2o1`?
Pf growth 48h: 186%; CHX counter: 46*; Shiga toxin inh: 58*; Pf growth 96h: inconclusive

Results for O=C(CCc1nc2ccccc2c(=O)[nH]1)Nc1cc(Cl)ccc1N1CCCC1 ?
Pf growth 48h: 18%; Pf growth 96h: inconclusive

What do the screens show for `O=C(NC1=NCCS1)c1cc(-c2ccc(-c3ccccc3)cc2)nc2ccccc12`?
Pf growth 48h: 75%; CHX counter: 24*; Shiga toxin inh: 28; Pf growth 96h: 93%

Results for Cc1ccc(S(=O)(=O)N2CCC(NC(=O)c3cccc(C)c3)CC2)cc1 ?
Pf growth 48h: -1%; CHX counter: -4; Shiga toxin inh: -3; Pf growth 96h: inconclusive

How did Cc1cccc2sc(NC(=O)CSCc3ccccc3)nc12 do in these assays?
CHX counter: 18*; Shiga toxin inh: 62; Pf growth 96h: 8%

How did COc1cccc(C(=O)CSc2nc3cccnc3n2C)c1 do in these assays?
Pf growth 48h: 0%; CHX counter: 3; Shiga toxin inh: 16; Pf growth 96h: -24%

What do the screens show for `CCn1c(CC(=O)Nc2ccc(OC)cc2)nnc1SCC(=O)N1CCOCC1`?
Pf growth 48h: 8%; CHX counter: -4; Shiga toxin inh: -6; Pf growth 96h: inconclusive

Results for CCOc1ccc2[nH]c3c(NCCN(CC)CC)ncnc3c2c1 ?
Pf growth 48h: 2.3µM*; CHX counter: -3; Shiga toxin inh: 2; Pf growth 96h: 2.1µM*

What do the screens show for `CCc1cc(/C(Cc2ccccn2)=N\O)c(O)cc1O`?
CHX counter: -4; Shiga toxin inh: -18; Pf growth 96h: 61%

How did O=C(COc1ccc(Cl)cc1Cl)NNC(=O)c1cccnc1 do in these assays?
Pf growth 48h: inconclusive; CHX counter: 14; Shiga toxin inh: 26; Pf growth 96h: 14%

Results for O=C(CC1OC(=O)c2ccccc21)NNC(=O)c1ccc(F)cc1 (stereo not drawn) ?
Pf growth 48h: -21%; Pf growth 96h: -16%

Results for Cc1cc(C)c(NC(=O)C2CCN(c3cnccn3)CC2)c(C)c1 ?
Pf growth 48h: 6%; CHX counter: -4; Shiga toxin inh: 14; Pf growth 96h: 13µM*

What do the screens show for `COc1ccccc1CNC(=O)COC(=O)CCC(=O)c1cccs1`?
Pf growth 48h: 28%; CHX counter: 17; Shiga toxin inh: 6; Pf growth 96h: -12%

Screens deposited in PubChem by National Center for Advancing Translational Sciences (NCATS).
